Values without a mark were called inactive.
Legend:
Test in all cases: log2 ratio of Biotin-Ahx-Ub-VS probe labelling (fragment/DMSO); higher = less target engagement (more negative = stronger competition), active = hit call of the paper (q ≤ 0.05, log2 ratio ≤ -1)
Conditions in all cases: compound concentration: 200 uM; treatment time: 3 h
[1] = molecular target: USP34 (UniProt Q70CQ2)
In short: (§1)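 The table lists average log2 ratios of fragment over vehicle, from an unpaired t-test on global-median-normalised Spectronaut label-free quantities. Proteins with ≥2 unique peptides were used. Samples were HEK293T lysate (495 µg) treated in triplicate with fragment at 200 µM or vehicle for 3 h, then with Biotin-Ahx-Ub-VS (0.5 µM final) for 1 h, with labelled DUBs NeutrAvidin-enriched and run by diaPASEF LC-MS/MS.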

[2] = molecular target: T1, USP36 (UniProt Q9P275)
T1 sequence (whole entry): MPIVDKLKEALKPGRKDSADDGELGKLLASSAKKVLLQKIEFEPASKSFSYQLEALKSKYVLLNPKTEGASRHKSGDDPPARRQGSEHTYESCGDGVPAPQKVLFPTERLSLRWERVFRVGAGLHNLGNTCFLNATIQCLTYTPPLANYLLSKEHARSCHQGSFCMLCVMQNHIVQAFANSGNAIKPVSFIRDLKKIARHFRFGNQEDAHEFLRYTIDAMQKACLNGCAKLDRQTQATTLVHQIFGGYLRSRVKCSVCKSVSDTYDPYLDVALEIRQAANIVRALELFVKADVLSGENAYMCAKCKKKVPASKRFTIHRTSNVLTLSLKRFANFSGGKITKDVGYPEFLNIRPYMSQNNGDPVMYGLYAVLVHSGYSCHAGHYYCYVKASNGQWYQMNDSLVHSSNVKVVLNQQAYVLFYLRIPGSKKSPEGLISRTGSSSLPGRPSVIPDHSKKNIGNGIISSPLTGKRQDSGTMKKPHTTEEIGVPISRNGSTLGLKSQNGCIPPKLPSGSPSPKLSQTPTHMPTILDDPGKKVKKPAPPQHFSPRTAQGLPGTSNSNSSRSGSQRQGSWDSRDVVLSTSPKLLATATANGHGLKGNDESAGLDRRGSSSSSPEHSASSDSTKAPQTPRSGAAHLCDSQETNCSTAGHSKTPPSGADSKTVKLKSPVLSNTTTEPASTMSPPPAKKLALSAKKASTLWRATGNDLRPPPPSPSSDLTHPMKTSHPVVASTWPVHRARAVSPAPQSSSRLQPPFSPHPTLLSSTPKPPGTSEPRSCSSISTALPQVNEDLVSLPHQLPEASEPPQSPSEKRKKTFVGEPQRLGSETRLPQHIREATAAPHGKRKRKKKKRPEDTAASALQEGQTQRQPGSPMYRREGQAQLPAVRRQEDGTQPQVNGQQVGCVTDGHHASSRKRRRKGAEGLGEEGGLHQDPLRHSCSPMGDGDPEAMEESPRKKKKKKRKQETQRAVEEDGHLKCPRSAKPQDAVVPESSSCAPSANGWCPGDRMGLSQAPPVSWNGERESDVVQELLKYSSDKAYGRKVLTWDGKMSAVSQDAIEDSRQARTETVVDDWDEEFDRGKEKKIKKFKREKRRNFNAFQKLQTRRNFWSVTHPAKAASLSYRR
In short: as §1

[3] = molecular target: T2, USP38 (UniProt Q8NB14)
T2 sequence (whole entry): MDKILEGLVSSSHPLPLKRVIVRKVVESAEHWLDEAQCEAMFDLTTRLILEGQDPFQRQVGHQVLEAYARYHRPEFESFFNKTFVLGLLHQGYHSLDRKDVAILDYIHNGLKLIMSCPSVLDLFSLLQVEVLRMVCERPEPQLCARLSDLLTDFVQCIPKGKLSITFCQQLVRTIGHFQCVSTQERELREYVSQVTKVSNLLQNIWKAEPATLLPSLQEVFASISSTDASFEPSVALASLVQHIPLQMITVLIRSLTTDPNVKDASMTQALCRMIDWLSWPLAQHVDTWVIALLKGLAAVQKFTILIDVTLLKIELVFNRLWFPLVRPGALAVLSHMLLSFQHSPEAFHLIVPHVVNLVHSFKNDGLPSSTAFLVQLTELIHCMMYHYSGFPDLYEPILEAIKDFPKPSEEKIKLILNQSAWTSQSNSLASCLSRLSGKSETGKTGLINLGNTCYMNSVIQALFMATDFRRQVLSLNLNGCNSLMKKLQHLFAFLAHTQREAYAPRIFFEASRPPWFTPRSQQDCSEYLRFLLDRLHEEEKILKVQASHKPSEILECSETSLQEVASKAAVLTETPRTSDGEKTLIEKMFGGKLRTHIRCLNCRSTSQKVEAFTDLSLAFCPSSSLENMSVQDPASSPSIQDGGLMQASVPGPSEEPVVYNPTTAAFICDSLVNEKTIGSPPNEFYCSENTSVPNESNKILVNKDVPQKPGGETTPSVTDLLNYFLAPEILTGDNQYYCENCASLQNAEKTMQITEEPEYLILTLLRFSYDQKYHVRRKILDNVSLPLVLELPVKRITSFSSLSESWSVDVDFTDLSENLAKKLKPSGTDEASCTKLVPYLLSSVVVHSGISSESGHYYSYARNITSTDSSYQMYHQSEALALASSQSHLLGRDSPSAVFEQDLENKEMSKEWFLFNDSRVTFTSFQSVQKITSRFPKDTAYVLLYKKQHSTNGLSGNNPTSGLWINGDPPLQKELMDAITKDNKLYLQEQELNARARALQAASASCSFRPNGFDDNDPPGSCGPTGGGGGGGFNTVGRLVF
In short: as §1

[4] = molecular target: T3, USP39 (UniProt Q53GS9)
T3 sequence (whole entry): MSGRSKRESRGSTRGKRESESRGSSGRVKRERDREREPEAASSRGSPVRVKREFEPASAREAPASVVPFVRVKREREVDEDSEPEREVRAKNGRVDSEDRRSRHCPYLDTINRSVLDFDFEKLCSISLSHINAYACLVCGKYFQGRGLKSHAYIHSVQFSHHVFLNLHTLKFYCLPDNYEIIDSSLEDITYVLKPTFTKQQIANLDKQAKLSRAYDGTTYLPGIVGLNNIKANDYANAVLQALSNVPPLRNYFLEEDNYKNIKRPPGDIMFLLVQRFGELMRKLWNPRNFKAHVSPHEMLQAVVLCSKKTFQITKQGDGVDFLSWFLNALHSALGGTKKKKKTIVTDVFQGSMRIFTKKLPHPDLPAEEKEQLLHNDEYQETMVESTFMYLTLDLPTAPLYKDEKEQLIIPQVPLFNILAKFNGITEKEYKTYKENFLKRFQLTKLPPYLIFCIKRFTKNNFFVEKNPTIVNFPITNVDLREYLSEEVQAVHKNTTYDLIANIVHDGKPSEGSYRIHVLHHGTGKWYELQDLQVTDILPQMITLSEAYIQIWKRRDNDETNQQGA
In short: as §1

[5] = molecular target: T4, USP4 (UniProt Q13107)
T4 sequence (whole entry): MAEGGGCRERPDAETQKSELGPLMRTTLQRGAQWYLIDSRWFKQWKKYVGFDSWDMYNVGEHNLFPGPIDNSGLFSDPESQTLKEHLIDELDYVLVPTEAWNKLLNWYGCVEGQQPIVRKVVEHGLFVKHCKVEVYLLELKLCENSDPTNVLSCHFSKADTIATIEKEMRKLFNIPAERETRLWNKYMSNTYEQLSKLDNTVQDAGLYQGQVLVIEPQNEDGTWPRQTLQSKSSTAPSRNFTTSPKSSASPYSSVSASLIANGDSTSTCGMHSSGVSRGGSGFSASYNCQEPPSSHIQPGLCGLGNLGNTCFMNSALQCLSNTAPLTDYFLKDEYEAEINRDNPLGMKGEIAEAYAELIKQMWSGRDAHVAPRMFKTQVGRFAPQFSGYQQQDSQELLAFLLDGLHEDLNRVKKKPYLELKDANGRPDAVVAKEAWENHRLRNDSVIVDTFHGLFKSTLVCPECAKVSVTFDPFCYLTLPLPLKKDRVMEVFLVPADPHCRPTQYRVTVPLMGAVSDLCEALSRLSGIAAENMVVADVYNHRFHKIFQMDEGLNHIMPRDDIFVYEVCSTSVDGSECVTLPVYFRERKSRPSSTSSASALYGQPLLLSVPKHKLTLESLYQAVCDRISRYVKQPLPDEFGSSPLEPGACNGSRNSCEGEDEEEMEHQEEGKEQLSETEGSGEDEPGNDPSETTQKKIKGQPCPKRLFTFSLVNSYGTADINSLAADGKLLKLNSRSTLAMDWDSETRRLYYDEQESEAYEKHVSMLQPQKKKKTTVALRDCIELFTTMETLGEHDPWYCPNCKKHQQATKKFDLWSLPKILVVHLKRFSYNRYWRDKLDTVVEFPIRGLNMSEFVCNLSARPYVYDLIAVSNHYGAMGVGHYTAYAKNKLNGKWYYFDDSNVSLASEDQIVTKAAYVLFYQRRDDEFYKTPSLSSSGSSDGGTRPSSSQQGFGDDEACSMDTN
In short: as §1

Chain of USP34 (Q70CQ2 whole entry, the tested form may be a part): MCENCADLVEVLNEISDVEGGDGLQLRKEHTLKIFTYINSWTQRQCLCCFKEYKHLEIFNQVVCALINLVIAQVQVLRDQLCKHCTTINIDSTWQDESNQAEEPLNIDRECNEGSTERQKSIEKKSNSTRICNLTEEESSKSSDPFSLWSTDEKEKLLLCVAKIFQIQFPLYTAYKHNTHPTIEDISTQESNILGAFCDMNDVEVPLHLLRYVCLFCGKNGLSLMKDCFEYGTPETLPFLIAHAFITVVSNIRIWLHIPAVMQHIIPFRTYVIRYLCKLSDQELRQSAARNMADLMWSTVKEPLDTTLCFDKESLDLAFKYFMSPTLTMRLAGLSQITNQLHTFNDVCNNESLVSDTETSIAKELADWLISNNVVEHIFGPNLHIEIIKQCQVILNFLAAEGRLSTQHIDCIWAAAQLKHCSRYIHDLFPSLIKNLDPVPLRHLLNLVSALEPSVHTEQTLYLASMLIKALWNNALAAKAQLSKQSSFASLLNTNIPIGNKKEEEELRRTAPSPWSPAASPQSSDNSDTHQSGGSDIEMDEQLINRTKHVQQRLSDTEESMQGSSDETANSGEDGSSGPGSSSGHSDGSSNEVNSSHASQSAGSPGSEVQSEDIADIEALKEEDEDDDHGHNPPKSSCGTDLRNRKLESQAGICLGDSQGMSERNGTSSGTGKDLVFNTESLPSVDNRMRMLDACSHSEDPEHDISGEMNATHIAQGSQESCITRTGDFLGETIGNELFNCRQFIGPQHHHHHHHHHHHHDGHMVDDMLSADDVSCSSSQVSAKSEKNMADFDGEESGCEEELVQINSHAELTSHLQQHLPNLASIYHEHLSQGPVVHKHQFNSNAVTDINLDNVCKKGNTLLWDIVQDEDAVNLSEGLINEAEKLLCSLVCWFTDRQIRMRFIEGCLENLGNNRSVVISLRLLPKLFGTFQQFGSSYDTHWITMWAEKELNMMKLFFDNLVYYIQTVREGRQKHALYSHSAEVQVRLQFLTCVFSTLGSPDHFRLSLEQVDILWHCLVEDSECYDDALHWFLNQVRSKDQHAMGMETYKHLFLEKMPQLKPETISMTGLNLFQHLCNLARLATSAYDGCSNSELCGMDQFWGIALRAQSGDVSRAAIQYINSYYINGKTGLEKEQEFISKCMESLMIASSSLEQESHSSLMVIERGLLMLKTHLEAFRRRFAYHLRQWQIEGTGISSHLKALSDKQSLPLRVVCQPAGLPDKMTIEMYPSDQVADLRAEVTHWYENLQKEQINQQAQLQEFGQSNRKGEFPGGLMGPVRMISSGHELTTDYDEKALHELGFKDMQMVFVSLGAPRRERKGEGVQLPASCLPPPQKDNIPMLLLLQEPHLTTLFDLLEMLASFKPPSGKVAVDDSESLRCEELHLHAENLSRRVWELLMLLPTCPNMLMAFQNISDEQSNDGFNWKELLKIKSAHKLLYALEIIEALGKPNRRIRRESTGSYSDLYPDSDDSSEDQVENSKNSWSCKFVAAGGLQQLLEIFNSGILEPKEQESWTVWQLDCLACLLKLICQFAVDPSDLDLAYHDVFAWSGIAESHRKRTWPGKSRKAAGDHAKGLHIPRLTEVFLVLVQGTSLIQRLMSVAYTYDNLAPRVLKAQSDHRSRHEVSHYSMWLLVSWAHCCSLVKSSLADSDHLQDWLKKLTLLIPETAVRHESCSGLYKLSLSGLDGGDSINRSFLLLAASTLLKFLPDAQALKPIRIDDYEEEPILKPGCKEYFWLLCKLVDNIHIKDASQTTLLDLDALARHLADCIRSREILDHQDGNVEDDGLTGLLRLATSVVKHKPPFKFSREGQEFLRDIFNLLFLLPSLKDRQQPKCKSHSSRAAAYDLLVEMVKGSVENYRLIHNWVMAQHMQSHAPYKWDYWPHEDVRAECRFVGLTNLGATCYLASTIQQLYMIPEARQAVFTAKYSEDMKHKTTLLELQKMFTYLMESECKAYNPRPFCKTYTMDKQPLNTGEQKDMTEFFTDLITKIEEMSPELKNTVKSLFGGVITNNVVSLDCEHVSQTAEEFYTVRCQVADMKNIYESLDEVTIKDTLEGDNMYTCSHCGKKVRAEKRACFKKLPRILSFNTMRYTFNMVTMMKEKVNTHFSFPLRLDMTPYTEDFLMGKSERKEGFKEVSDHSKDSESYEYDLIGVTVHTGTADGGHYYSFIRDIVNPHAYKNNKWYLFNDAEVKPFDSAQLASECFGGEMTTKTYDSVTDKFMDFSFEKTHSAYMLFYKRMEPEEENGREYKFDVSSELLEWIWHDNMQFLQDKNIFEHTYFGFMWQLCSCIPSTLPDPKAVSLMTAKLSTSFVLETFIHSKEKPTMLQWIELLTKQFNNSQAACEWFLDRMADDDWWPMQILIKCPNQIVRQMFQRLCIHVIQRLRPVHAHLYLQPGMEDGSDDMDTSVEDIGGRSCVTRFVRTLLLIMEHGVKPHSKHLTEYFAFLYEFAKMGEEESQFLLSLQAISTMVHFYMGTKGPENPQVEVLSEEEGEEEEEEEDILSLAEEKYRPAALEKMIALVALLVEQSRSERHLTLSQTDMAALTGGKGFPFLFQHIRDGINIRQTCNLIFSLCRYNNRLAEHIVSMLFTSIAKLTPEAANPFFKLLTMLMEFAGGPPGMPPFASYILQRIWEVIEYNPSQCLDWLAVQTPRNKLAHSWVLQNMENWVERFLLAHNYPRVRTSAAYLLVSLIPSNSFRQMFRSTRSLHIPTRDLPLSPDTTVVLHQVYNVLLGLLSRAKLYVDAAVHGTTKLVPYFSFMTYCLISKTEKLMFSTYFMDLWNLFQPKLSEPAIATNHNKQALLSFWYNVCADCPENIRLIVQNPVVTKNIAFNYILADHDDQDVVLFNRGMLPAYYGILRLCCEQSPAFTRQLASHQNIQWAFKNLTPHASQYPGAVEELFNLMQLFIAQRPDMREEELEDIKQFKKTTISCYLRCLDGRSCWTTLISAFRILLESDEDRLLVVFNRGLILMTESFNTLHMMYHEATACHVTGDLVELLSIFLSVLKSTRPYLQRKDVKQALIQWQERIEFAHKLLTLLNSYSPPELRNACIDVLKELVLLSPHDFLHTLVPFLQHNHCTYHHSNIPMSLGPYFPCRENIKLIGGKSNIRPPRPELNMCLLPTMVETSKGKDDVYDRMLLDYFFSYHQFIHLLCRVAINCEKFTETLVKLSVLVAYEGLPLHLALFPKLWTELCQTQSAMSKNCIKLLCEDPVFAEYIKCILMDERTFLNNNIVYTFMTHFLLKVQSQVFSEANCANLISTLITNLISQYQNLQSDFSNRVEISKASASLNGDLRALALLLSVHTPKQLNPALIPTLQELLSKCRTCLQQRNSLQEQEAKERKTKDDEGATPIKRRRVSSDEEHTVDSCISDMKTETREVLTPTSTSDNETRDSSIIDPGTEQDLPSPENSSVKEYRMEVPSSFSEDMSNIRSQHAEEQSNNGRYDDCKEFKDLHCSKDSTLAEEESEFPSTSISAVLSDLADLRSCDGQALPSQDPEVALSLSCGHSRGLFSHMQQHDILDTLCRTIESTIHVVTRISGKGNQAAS

## O=C(CCl)N1CC=C(c2c[nH]c3ccccc23)CC1
[1]
  log2 ratio of Biotin-Ahx-Ub-VS probe labelling: -0.9
[2]
  log2 ratio of Biotin-Ahx-Ub-VS probe labelling: 0.0858
[3]
  log2 ratio of Biotin-Ahx-Ub-VS probe labelling: -0.476
[4]
  log2 ratio of Biotin-Ahx-Ub-VS probe labelling: 0.536
[5]
  log2 ratio of Biotin-Ahx-Ub-VS probe labelling: -1.2 (active)

From the supplement of paper PMC11732987, “Enantioselective OTUD7B fragment discovery through chemoproteomics screening and high-throughput optimisation” (Communications Chemistry, 2025)
